The values that follow come from PubChem BioAssay (Tox21).

Test [1] can be described thus: Caspase-3/7 induction in HepG2 cells by small molecules, qHTS assay (AID 1346978). Further: nearly all actives have a fitted effect of over 15% in size. The method, boiled down:
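Wild-type HepG2 cells, 2,000/well, settled 5 hr at 37 C and 5% CO2, then compound-treated for 17 hr; caspase-3/7 activity read by luminescent Caspase-Glo 3/7 after 30 min at room temperature.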

Test [2] can be described thus: Caspase-3/7 induction in CHO-K1 cells by small molecules, qHTS cell viability counter screen (AID 1346979). Further: nearly all actives have a fitted effect of over 35% in size. The procedure, abridged:
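Wild-type CHO-K1 cells (1,500/well) treated with compound after 5 h plating; after 16 h at 37C, viability read as CellTiter-Fluor fluorescence following 1 h reagent incubation, in the same wells as the caspase read.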

A short description of test [3]: Caspase-3/7 induction in CHO-K1 cells by small molecules, qHTS assay (AID 1346980). Further: nearly all actives have a fitted effect of over 15% in size. The method, boiled down: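 Wild-type CHO-K1 cells exposed to compounds for 17hr at 37 C, 5% CO2. Caspase-3/7 activity then measured by Caspase-Glo 3/7 luminescence after 30min at room temperature.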
Test [4] can be described thus: Caspase-3/7 induction in HepG2 cells by small molecules, qHTS cell viability counter screen (AID 1346981). Further: nearly all actives have a fitted effect of over 30% in size. The method, boiled down: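 Fluorescence read-out of live-cell protease activity (CellTiter-Fluor) after 1 hr with reagent. This was measured in the same wells as the caspase-3/7 luminescence, on HepG2 cells exposed to DMSO-dissolved compounds for 16 hr at 37 C.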
(In general: qHTS replaces the single test concentration by a dilution series.)

Test [5] in a line: Human pregnane X receptor (PXR) small molecule agonists, qHTS cell viability counter screen (AID 1346977). Further: nearly all actives have a fitted effect of over 50% in size. The procedure, abridged:
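PXR-Luc HepG2 cells (2,000/well, 5% charcoal-stripped FBS) preincubated 5 hr, then exposed to compounds 24 hr at 37 C. Viability read in the same wells by CellTiter-Fluor fluorescence, reagent added at 23 hr, 1 hr incubation.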

Test [6] deals with Cytochrome P450 2D6 (Homo sapiens) (UniProt P10635). As to the kind of experiment: Cytochrome P450 Family 2 Subfamily D Member 6 (CYP2D6) small molecule antagonists: luciferase reporter qHTS assay (AID 1671196). Further: nearly all actives have a fitted effect of over 50% in size. The procedure, abridged:
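Luminogenic proluciferin substrate, CYP2D6 enzyme; 10 min RT preincubation with compound, NADPH regeneration system added, 1 h RT. Stop/detection reagent, 20 min RT, luminescence read (RLU). Signal proportional to CYP activity.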

Test [7] addresses Cytochrome P450 1A2 (Homo sapiens) (UniProt P05177). As to the kind of experiment: Cytochrome P450 Family 1 Subfamily A Member 2 (CYP1A2) small molecule antagonists: luciferase reporter qHTS assay (AID 1671199). Further: nearly all actives have a fitted effect of over 50% in size. The procedure, abridged:
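Luminescence readout (relative luminescence units) after luciferin detection reagent, 20 min RT. Preceded by 1 h room-temperature CYP1A2 reaction with NADPH regeneration solution following 10 min compound preincubation with enzyme and proluciferin substrate. Furafylline positive control.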
A general note: In a reporter assay the amount or activity of a reporter protein is the signal.

Test [8] deals with Nuclear receptor subfamily 1 group I member 2 (Homo sapiens) (UniProt O75469). As to the kind of experiment: Human pregnane X receptor (PXR) small molecule agonists, qHTS assay (AID 1346982). Further: nearly all actives have a fitted effect of over 35% in size. On activation: on the % scale 0 is the no-effect control and ±100 the full control effect. The procedure, abridged: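 HepG2 PXR-Luc reporter line, 5% charcoal-stripped FBS; 5 hr pre-incubation, compound (DMSO) 24 hr at 37 C/5% CO2; ONE-Glo 30 min RT; luminescence read-out.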
Chain of Nuclear receptor subfamily 1 group I member 2 (Homo sapiens) (O75469 whole entry, looked up): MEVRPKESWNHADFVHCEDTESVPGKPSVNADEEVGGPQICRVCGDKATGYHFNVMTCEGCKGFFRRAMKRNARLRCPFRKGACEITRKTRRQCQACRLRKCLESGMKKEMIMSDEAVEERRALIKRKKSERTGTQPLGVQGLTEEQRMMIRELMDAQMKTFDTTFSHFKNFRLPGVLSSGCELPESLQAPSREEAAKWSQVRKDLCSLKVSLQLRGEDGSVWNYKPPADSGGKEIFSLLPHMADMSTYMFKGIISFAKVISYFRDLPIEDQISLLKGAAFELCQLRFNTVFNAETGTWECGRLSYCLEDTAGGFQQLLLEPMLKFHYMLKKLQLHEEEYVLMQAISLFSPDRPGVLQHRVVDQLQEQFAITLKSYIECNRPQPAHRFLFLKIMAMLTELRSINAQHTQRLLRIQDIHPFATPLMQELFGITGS
In test [9] the target is Cytochrome P450 2C19 (Homo sapiens) (UniProt P33261). As to the kind of experiment: Cytochrome P450 Family 2 Subfamily C Member 19 (CYP2C19) small molecule antagonists: luciferase reporter qHTS assay (AID 1671197). Further: nearly all actives have a fitted effect of over 65% in size. The method, boiled down: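 Light output is proportional to CYP2C19 activity: proluciferin substrate is converted to luciferin, then detected by a luciferin detection reagent that also stops the 1 h, 37C NADPH-driven reaction. Ketoconazole serves as positive control.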
Chain of Cytochrome P450 2C19 (Homo sapiens) (P33261 whole entry, looked up): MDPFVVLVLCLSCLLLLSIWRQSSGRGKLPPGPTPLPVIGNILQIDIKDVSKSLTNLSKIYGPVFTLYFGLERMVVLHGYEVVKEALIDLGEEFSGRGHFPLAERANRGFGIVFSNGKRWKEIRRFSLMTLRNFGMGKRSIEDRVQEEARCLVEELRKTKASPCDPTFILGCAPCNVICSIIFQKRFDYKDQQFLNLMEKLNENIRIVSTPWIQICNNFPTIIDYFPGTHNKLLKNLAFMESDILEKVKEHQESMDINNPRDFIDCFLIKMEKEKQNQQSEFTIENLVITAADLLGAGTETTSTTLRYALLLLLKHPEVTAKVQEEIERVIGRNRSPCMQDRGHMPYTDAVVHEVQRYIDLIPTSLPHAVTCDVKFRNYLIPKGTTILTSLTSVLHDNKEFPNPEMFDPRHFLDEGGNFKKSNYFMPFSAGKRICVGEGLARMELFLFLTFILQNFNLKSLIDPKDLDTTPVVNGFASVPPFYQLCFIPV

For test [10], the target named is Cytochrome P450 2C9 (Homo sapiens) (UniProt P11712). As to the kind of experiment: Cytochrome P450 Family 2 Subfamily C Member 9 (CYP2C9) small molecule antagonists: luciferase reporter qHTS assay (AID 1671198). Further: nearly all actives have a fitted effect of over 50% in size. The procedure, abridged: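 P450-Glo proluciferin substrate with CYP2C9 enzyme; 10 min RT preincubation, then NADPH regeneration 1 h at 37C; luciferin detection reagent 20 min RT, luminescence in relative luminescence units.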
Chain of Cytochrome P450 2C9 (Homo sapiens) (P11712 whole entry, looked up): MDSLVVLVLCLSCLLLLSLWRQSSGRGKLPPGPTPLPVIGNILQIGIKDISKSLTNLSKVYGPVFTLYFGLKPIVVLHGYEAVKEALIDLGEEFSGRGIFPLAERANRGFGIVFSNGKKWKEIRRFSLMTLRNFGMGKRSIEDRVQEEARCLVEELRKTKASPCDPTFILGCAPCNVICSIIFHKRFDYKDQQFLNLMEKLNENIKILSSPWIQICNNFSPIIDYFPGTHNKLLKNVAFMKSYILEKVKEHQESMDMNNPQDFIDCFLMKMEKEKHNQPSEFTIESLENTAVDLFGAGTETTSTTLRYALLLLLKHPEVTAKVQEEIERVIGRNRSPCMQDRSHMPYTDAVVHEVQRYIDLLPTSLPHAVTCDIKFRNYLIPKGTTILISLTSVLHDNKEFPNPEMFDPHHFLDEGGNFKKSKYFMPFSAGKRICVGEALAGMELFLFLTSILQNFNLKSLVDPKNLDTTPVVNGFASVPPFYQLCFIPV

In test [11] the target is Voltage-gated inwardly rectifying potassium channel KCNH2 (Homo sapiens) (UniProt Q12809). As to the kind of experiment: Human Ether-a-go-go-Related Gene (hERG) channel small molecule antagonists: fluorescence cell-based qHTS assay (AID 1671200). Further: nearly all actives have a fitted effect of over 50% in size. The method, boiled down:
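hERG-U2OS cells plated overnight at 37 C, loaded with FluxOR II dye 1 h at RT in dark; after 10 min, thallium stimulus added. Fluorescence (480/540 nm) read kinetically for 2 min at 1 s intervals.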
Background: Block of hERG is tested as a sign of cardiac risk.

The target of test [12] is Cytochrome P450 3A4 (Homo sapiens) (UniProt P08684). As to the kind of experiment: Cytochrome P450 Family 3 Subfamily A Member 4 (CYP3A4) small molecule antagonists: luciferase reporter qHTS assay (AID 1671201). Further: nearly all actives have a fitted effect of over 50% in size. The method, boiled down: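 P450-Glo CYP3A4 luminescent assay: compounds preincubated 10 min at room temperature with enzyme and proluciferin substrate, NADPH regeneration added, 1 h room-temperature reaction, stopped with luciferin detection reagent; luminescence read after 20 min. Ketoconazole positive control.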
Chain of Cytochrome P450 3A4 (Homo sapiens) (P08684 whole entry, looked up): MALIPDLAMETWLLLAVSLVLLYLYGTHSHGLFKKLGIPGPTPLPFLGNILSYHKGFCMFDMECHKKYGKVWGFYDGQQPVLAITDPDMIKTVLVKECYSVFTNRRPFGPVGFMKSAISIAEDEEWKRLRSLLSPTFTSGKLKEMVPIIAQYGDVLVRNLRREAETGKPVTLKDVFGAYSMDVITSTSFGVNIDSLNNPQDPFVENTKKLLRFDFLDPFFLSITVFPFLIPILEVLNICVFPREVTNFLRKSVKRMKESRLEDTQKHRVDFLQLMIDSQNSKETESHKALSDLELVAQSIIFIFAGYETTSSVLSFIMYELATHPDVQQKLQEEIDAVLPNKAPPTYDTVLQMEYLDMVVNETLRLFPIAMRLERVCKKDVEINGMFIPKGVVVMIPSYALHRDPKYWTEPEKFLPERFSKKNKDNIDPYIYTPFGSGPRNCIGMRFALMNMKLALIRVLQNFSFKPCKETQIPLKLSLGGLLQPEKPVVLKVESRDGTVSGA

In test [13] the target is Nuclear receptor subfamily 1 group I member 2 (Rattus norvegicus) (UniProt Q9R1A7). As to the kind of experiment: Rat pregnane X receptor (rPXR) activation by small molecules, qHTS assay (AID 1346983). Further: nearly all actives have a fitted effect of over 20% in size. On max activation: on the % scale 0 is the no-effect control and ±100 the full control effect. The settings on record: rPXR luciferase reporter cells, One-Glo luminescence, 24 h; max activation: hits give high values. The method, boiled down:
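Cell-based rPXR activation assay: rPXR cells, 2,000 per well, rested 5hr at 37 C, then exposed to compounds in DMSO for 24 hr at 37 C. Luciferase activity read by One-Glo luminescence after 30 min at room temperature.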

Test [14] has as its target Nuclear receptor subfamily 1 group I member 2 (Homo sapiens) (UniProt O75469). As to the kind of experiment: CYP3A4 induction through human pregnane X receptor (PXR) by small molecules, qHTS assay (AID 1346984). Further: nearly all actives have a fitted effect of over 40% in size. On activation: on the % scale 0 is the no-effect control and ±100 the full control effect. The procedure, abridged:
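HepG2-derived DPX-2 line carrying PXR plus a CYP3A4-promoter luciferase reporter; cells plated 5 hr, compound-exposed 24 hr at 37C. CYP3A4 activity probed with 3uM (final) Luciferin-IPA for 3hr, then luciferase read after One-Glo.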

For test [15] the target is unchanged. As to the kind of experiment: Human pregnane X receptor (PXR) activation by small molecules, qHTS assay (AID 1346985). Further: nearly all actives have a fitted effect of over 40% in size. On activation: on the % scale 0 is the no-effect control and ±100 the full control effect. The procedure, abridged:
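DPX-2 cells (HepG2 co-transfected with a PXR response element and a CYP3A4-promoter luciferase construct) were seeded at 2,000 per well, rested 5 hr at 37C, then exposed to DMSO-dissolved compounds for 24 hr. Activation was read as luciferase luminescence.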

Unmarked numbers belong to inactive results. Records with an inconclusive call do not appear. Active and inactive are the calls of the source. The call rests on the fitted dose curve; in most records, active means well fitted curve in the direction sought with a large enough effect in the repeat runs; inconclusive means weak or mixed curves; inactive means no such curve, though single readings can be large; an effect the other way counts as inactive or inconclusive.
Potency means the concentration at half of the fitted maximal effect.

Chain of Voltage-gated inwardly rectifying potassium channel KCNH2 (Homo sapiens) (Q12809 whole entry, looked up): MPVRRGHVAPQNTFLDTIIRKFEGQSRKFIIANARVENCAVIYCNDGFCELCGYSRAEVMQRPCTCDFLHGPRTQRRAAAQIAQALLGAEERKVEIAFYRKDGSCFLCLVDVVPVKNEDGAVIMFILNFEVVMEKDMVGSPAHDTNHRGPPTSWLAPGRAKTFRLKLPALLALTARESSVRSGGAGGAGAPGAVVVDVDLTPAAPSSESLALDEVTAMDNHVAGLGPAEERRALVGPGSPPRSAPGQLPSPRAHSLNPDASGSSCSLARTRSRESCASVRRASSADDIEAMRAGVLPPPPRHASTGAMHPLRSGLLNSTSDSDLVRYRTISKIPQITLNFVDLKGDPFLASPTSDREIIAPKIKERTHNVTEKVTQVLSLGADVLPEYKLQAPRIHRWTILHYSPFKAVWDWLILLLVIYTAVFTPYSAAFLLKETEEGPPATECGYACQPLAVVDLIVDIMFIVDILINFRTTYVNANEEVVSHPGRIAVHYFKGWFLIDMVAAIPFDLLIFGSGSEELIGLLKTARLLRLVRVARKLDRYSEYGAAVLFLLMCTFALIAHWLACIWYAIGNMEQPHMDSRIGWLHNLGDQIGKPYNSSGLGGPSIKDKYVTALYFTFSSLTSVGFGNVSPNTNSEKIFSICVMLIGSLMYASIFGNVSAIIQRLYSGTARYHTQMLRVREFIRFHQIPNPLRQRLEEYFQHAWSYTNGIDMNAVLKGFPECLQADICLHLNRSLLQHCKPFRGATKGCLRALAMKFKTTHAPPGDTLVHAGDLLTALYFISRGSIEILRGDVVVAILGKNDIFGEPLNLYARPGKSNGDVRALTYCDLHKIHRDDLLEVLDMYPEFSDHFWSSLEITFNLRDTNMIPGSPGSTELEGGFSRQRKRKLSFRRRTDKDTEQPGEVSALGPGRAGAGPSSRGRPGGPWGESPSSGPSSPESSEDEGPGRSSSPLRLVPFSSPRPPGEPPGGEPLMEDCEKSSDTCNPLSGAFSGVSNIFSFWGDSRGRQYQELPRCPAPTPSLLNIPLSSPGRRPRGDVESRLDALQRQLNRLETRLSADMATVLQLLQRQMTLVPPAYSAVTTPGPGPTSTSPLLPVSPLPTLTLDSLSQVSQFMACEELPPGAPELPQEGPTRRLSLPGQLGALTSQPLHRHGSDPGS
Chain of Cytochrome P450 2D6 (Homo sapiens) (P10635 whole entry, looked up): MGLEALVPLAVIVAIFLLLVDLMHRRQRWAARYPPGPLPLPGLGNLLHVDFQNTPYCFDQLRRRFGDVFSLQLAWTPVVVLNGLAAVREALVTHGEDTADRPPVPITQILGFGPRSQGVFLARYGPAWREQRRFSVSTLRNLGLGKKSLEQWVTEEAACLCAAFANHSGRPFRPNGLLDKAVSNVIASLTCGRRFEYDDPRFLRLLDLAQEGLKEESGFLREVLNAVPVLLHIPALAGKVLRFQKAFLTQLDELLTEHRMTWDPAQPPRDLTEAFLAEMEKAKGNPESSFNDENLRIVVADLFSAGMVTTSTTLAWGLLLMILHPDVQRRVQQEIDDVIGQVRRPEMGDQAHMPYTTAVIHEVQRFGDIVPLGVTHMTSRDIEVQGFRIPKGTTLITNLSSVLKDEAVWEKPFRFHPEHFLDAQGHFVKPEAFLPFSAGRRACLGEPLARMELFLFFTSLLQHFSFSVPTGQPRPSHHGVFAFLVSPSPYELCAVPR
Chain of Cytochrome P450 1A2 (Homo sapiens) (P05177 whole entry, looked up): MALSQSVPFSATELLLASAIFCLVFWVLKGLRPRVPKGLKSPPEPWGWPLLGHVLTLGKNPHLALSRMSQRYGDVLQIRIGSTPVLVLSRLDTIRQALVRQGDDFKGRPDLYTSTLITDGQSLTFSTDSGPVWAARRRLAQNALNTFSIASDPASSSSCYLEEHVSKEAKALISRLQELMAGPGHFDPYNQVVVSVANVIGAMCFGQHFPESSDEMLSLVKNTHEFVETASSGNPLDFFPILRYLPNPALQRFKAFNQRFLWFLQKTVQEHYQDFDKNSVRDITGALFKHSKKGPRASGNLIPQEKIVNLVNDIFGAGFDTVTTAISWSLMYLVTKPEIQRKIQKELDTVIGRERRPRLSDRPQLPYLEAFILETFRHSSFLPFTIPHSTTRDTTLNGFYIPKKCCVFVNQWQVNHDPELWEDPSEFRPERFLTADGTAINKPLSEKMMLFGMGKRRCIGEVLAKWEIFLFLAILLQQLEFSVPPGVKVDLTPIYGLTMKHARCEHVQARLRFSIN
Chain of Nuclear receptor subfamily 1 group I member 2 (Rattus norvegicus) (Q9R1A7 whole entry, looked up): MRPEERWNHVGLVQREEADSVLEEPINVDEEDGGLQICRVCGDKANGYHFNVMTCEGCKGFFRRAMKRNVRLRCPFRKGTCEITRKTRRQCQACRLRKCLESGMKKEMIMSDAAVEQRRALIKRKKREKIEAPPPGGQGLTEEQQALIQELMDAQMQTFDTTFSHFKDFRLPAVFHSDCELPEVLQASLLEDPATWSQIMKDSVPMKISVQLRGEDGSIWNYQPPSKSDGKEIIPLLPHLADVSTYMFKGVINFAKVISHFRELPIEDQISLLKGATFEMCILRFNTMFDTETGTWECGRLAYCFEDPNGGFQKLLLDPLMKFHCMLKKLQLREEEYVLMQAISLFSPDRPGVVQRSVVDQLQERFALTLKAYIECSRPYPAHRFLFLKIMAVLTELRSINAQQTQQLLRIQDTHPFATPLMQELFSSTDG

As to `O=c1c(O)c(-c2ccc(O)cc2)oc2cc(O)cc(O)c12`, the Potency entry in test [1] and in [3] was “inactive” each time. Moreover, the Potency in [2] and in test [4] was 60.9 µM (active) throughout.
For `CC(C)COCC(CN(Cc1ccccc1)c1ccccc1)N1CCCC1` (stereo not given), the Potency in test [5] is 29.8 µM (active); in [2], 29.8 µM (active); in test [4], 29.8 µM (active); in test [6] it was 0.0692 µM (active). The Potency entry in [7] is “inactive”.
With `Cc1cc(C)cc(N)c1`, the Potency entry in test [1], in test [2], in [3] and in test [11] was “inactive” in each case. The Potency is 61.9 µM (active) in test [8]; 5.09 µM (active) in test [6]; 7.19 µM (active) in [9]; 11.4 µM (active) in test [10]; 36 µM (active) in [7]; 3.21 µM (active) in [12].
With `C[C@@H](O[C@H]1OCCN(Cc2n[nH]c(=O)[nH]2)[C@H]1c1ccc(F)cc1)c1cc(C(F)(F)F)cc(C(F)(F)F)c1`, the Potency is 33.5 µM (active) in test [1]; 29.8 µM (active) in [2]; 29.8 µM (active) in test [4]; 19.5 µM (active) in test [6]; 13.8 µM (active) in test [10]; 8.49 µM (active) in test [11]. Besides, the Potency result in test [3] and in test [7] was “inactive” each time.
Take `COC(=O)C1=C(C)NC(C)=C(C(=O)O[C@@H]2CCCN(Cc3ccccc3)C2)[C@@H]1c1cccc([N+](=O)[O-])c1`: the Potency entry in test [1] and in test [3] was “inactive” in each case. For the same compound, the Potency in test [2] was 29.8 µM (active); in test [8], 2.11 µM (active); in [6], 15.5 µM (active); in [9], 4.9 µM (active); in test [10] it was 0.871 µM (active).
As for `CCOc1ccccc1O[C@H](c1ccccc1)[C@H]1CNCCO1`, the Potency result in test [1], in test [2], in [3], in [4], in [8] and in [14] was “inactive” throughout. Moreover, the Potency result in [9], in [10], in test [7] and in test [11] was “inactive” throughout. Besides, the max activation in [13] was -0.272%. In test [15], the Potency is 22.4 µM (active).
With `Oc1ccc(Cl)c2cccnc12`, the Potency entry in [1], in test [4], in test [15], in [9], in test [10] and in test [7] was “inactive” in each case. The Potency entry in test [11] and in [12] was “inactive” throughout. Besides, the values for the Potency in [2], in test [3] and in test [14] were 6.68 µM (active), 6.68 µM (active) and 2.51 µM (active), respectively. The max activation in test [13] was -0.0207%.
In the case of `O=c1cc(-c2ccccc2)oc2cc(O)cc(O)c12`, the Potency entry in test [1], in test [3] and in test [11] was “inactive” each time. The Potency in test [2] was 61.1 µM (active); in [4] it was 54.5 µM (active); in test [8], 48.6 µM (active); in test [12], 17.8 µM (active).
Consider `Cc1ccc(OC(=O)c2ccccc2O)cc1`, for which the Potency entry in test [1], in test [2], in test [3], in test [4], in test [8] and in test [12] was “inactive” in each case. Moreover, the Potency in test [10] and in test [7] was 35.6 µM (active) throughout.
With `CC1(C)O[C@@H]2C[C@H]3[C@@H]4C[C@H](F)C5=CC(=O)C=C[C@]5(C)[C@H]4[C@@H](O)C[C@]3(C)[C@]2(C(=O)CO)O1`, the Potency entry in test [1], in test [2], in test [3], in test [4], in [14] and in test [15] was “inactive” in each case. Besides, the Potency entry in test [10] and in [7] was “inactive” in each case. Besides, the Potency in test [13] was 8.91 µM (active); in test [12], 4.9 µM (active).
In the case of `CCOc1cccc(-n2cc(C(=O)N3CCN(c4cc(C(=O)O)c5ccccc5c4)CC3)nc2-c2ccc(C)cc2)c1`, the Potency entry in [1], in [4], in test [7] and in test [12] was “inactive” in each case. Also, the Potency is 58.3 µM (active) in test [2], 58.3 µM (active) in test [3] and 67.7 µM (active) in [10].
